Measured values taken from PubChem BioAssay.

Test: caspase-8 TRAIL sensitization, hit retest, confirmation, cell-based, NB7+caspase-8, with/without TRAIL, luminescence panel (AID 651596)
Conditions: NB7 neuroblastoma + caspase-8, without TRAIL, luminescence viability, without TRAIL, mean of runs, at 10 µM
`C#Cc1ccc(NC(=O)C2(C)CCN2C(=O)CC(c2ccccc2)c2ccccc2)cc1` (stereo unspecified) showed an activity of 89%. Work on `CCN1CCC(O)(/C=C/c2ccc(C(C)C)cc2)C(C(=O)/C=C/c2ccc(C(C)C)cc2)C1` (stereo unspecified) yielded an activity of 82.8%. Compound `CC(C)(C)OC(=O)NCCCCCNC(=O)c1[nH]cnc1C(=O)Nc1cc(Br)ccc1F` has an activity of 63.6%. In the case of `Cc1[nH]cnc1C(=O)N/N=C/c1c(Cl)cccc1Cl`, the activity is reported as 57.6%. Work on `COc1cccc(/C=C2/Sc3ccc(C(=O)NCCN4CCCCCC4)cc3NC2=O)c1` yielded an activity of 73.3%. For `O=C(Nc1ccc(Cl)cc1)Nc1ccccc1C(=O)O`, the activity was 45.1%. `CC(=O)c1c(C)[nH]c(C(=O)Nc2nc(C)cs2)c1C` gave an activity of 82.6%. In the case of `COc1cc(SC#N)ccc1N=Cc1c(C)[nH]n(-c2ccc(C)c(C)c2)c1=O`, the activity is reported as 97.7%. For `CCCOc1ccc(-c2cn3ccccc3n2)cc1[N+](=O)[O-]`, the activity was 52.1%. Compound `OCC1OC(n2cnc3c(NCc4ccco4)ncnc32)C(O)C1O` (stereo unspecified) has an activity of 54.3%. Compound `CN(C)CCNC(=O)c1cccc(-c2cc(NC=O)c3ncc(-c4cccc(C(F)(F)F)c4)n3c2)c1` has an activity of 99.5%.
